DT40 TDP1 CPT = qHTS for Inhibitors of human tyrosyl-DNA phosphodiesterase 1 (TDP1): qHTS in cells in presence of CPT; Potency, µM (highest dose often 46.2 µM), usual class: inhibitors; chicken DT40 Tdp1-/-;hTDP1 cells + 20 nM CPT, ATP luminescence, 48 h; 420,000 compounds, 12% hits; also: nearly all actives have a fitted effect of over 55% in size
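Chicken DT40 Tdp1-/- cells stably complemented with human TDP1 were seeded at 400 cells/well in medium containing 20 nM camptothecin, exposed to pin-transferred compounds, and grown at 37 °C for at least 48 hr. Viability was read as ATP luminescence.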
IL1B secr inh = qHTS for Inhibitors of Inflammasome Signaling: IL-1-beta AlphaLISA Primary Screen; THP-1 LPS/ATP IL-1B secretion, AlphaLISA, 16 h; stronger effect = lower value; activity change, % at 57.5 µM; 360,000 compounds, 4.7% hits; AID 743279, 2014; in the data active = activity change below about -50%; inconclusive = mostly about -30% to -49%
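THP-1 cells pretreated 1 hr with compounds (up to 57.5 uM final), then stimulated with LPS (250 ng/mL final) plus ATP (1.25 mM final); secreted IL-1B measured by AlphaLISA after 16 hr, decreased signal indicating inhibition.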
HT1080 IDH1KD tx = qHTS for induction of synthetic lethality in tumor cells producing 2HG: qHTS for the HT-1080-IDH1KD cell line; 360,000 compounds, 2% hits; HT-1080 IDH1 knockdown viability, ATP luminescence, 48 h; Potency, µM (series often up to 46.1 µM), usual class: cytotoxic
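Viability of IDH1-knockdown HT-1080 fibrosarcoma cells was assessed by CellTiter-Glo after 48 h at 37 °C with titrated compound; concentration-effect curves were classified by fit quality and response size.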
HT1080-NT tox = qHTS for induction of synthetic lethality in tumor cells producing 2HG: qHTS for the HT-1080-NT fibrosarcoma cell line; HT-1080-NT fibrosarcoma viability, CellTiter-Glo ATP luminescence, 48 h; Potency, µM (titrated, usually from 46.1 µM), hits mostly cytotoxic; 360,000 compounds, 1.6% hits; AID 686970, 2013;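 also: NT is the 2HG producing partner of a matched IDH1 knockdown line; nearly all actives have a fitted effect of over 55% in size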
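750 cells/well, RPMI + 5% FBS; 2 h settle, compound pin-transfer, 48 h at 37 degrees C. CellTiter-Glo 10 min RT, luminescence. Normalized to DMSO and media-only wells.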
TDP1 cell noCPT = qHTS for Inhibitors of human tyrosyl-DNA phosphodiesterase 1 (TDP1): qHTS in cells in absence of CPT. AID 686978, 2013. DT40 Tdp1-/- hTDP1 cells, no CPT, ATP luminescence, 48 h. 420,000 compounds, 15% hits. Potency, µM (series often up to 46.2 µM), actives largely listed as inhibitors; also: nearly all actives have a fitted effect of over 55% in size
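Seeded 400 DT40-hTDP1 cells/well (vehicle DMSO, no 20 nM CPT); pinned compounds; ≥48 hr at 37 °C; CellTiter-Glo luminescence as viability measure.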
Large screens that a line does not name were inactive. The list is not random: actives were taken first. Their share in the collection is about 19%. Unless noted, calls follow the shape of the dose curve; as a rule, active = well fitted curve in the direction sought with a large enough effect; inconclusive = small, poorly fitted or top-dose-only effect, or another doubt; inactive = no such curve, though single readings can be large; an effect the other way counts as inactive or inconclusive.

O=C(Cn1c(=O)n(-c2ccc(Cl)cc2)c(=O)c2sc3ccccc3c21)NC1CCCC1	DT40 TDP1 CPT 13µM, TDP1 cell noCPT 18.4µM (no result: IL1B secr inh, HT1080 IDH1KD tx, HT1080-NT tox)
CC(NC(=O)COC(=O)Cc1cccs1)c1ccc(F)cc1 (stereo unspecified)	none
O=C(NCc1ccccc1)C1C(c2ccc3c(c2)OCO3)=Nc2ccccc2N1C(=O)c1ccccc1 (stereo unspecified)	DT40 TDP1 CPT 23µM, TDP1 cell noCPT 15µM
CSc1ccccc1NC(=S)Nc1ccc(S(N)(=O)=O)cc1	none
O=c1ccn([C@@H]2O[C@H](CNCc3c(OCc4ccccc4F)ccc4ccccc34)[C@@H](O)[C@H]2O)c(=O)[nH]1	DT40 TDP1 CPT 16µM, IL1B secr inh -58, HT1080 IDH1KD tx inconclusive, HT1080-NT tox inconclusive, TDP1 cell noCPT inconclusive
Cc1ccc2c(c1)c1c(c(=O)n(-c3ccccc3C)c(=O)n1Cc1ccccc1F)n2C	DT40 TDP1 CPT 15µM, TDP1 cell noCPT 5.8µM (no result: IL1B secr inh, HT1080 IDH1KD tx, HT1080-NT tox)
COC(=O)[C@H]1Cc2c([nH]c3ccccc23)CN1C(=O)COc1ccc2c(C)cc(=O)oc2c1	TDP1 cell noCPT inconclusive (no result: IL1B secr inh, HT1080 IDH1KD tx, HT1080-NT tox)
Cc1cc(C)cc(C(O)c2ncc(-c3cccc(C(F)(F)F)c3)[nH]2)c1 (stereo unspecified)	DT40 TDP1 CPT inconclusive, HT1080 IDH1KD tx inconclusive, HT1080-NT tox inconclusive, TDP1 cell noCPT inconclusive
CCN(CC)S(=O)(=O)c1cc(NC(=O)CSc2nnc(N)s2)ccc1C	DT40 TDP1 CPT inconclusive
C=CCN1C(=O)/C(=C2/Sc3ccc(OC)cc3N2C)SC1=NCc1ccccc1	DT40 TDP1 CPT inconclusive, TDP1 cell noCPT inconclusive
COc1ccc(OC2C(=O)N(c3ccc(C)c(C)c3)C2c2ccc(OC)c(OC)c2)cc1 (stereo unspecified)	DT40 TDP1 CPT inconclusive, TDP1 cell noCPT 15µM
NS(=O)(=O)c1ccc(CCNC(=O)c2cc3ccccc3oc2=O)cc1	none
O=C(CCCCCNC(=O)N1CCn2c1nc1ccccc12)N[C@@H](C(=O)O)c1ccccc1	none
Cc1cc(C(=O)N2CCC(Cc3ccccc3)CC2)no1	IL1B secr inh inconclusive, HT1080-NT tox inconclusive, TDP1 cell noCPT inconclusive
O=C(c1ccc(Br)cc1)c1sc(N2CCOCC2)nc1-c1ccccc1	DT40 TDP1 CPT inconclusive, TDP1 cell noCPT 20.6µM
CSc1ccc(C(=O)C2CCCN(C(=O)c3cc(C)n(C)n3)C2)cc1 (stereo unspecified)	DT40 TDP1 CPT inconclusive, TDP1 cell noCPT inconclusive
COc1ccc(NC(=O)CC2C(=O)N(c3ccccc3)C(=O)N2Cc2ccco2)cc1 (stereo unspecified)	none
C/C(=N\NC(=O)c1nnn(-c2nonc2N)c1C(C)C)c1ccc2ccccc2c1	TDP1 cell noCPT inconclusive
CCc1cccc(C)c1NS(=O)(=O)c1c(C(=O)N2CCC(C)CC2)c(C)n(C)c1C	DT40 TDP1 CPT 18.4µM, TDP1 cell noCPT inconclusive (no result: IL1B secr inh, HT1080 IDH1KD tx, HT1080-NT tox)
O=C(COc1ccc(Cl)cc1Cl)NCC1(N2CCOCC2)CCCCC1	DT40 TDP1 CPT 18µM, IL1B secr inh -65, TDP1 cell noCPT 21µM
Cc1ccc(F)cc1NC(=O)c1cnccn1	none
CN(C)/C=C(\C(=O)c1ccccc1)c1nnnn1-c1ccccc1	none
C[C@@]12CCC=C[C@H]1[C@H](c1ccc3ccccc3c1/C=C/c1ccccc1)N(Cc1ccccc1)C2=O	DT40 TDP1 CPT 2.06µM, TDP1 cell noCPT inconclusive
O=C(Nc1cc(Cl)cc(Cl)c1)N[C@@H]1CC[C@@H](CCNS(=O)(=O)c2cccc(F)c2)O[C@@H]1CO	DT40 TDP1 CPT inconclusive, HT1080 IDH1KD tx inconclusive, HT1080-NT tox 18µM, TDP1 cell noCPT 16µM
C/C=C/Cn1c(SCc2ccccc2)nc2c1c(=O)[nH]c(=O)n2C	DT40 TDP1 CPT 20.6µM, TDP1 cell noCPT inconclusive
Cc1ccc(C(=O)Nc2nc(C(N)Cc3ccc(C(F)(F)F)cc3)cs2)cc1 (stereo unspecified)	DT40 TDP1 CPT inconclusive, IL1B secr inh -65, HT1080 IDH1KD tx 16µM, HT1080-NT tox inconclusive, TDP1 cell noCPT inconclusive
CCNC(=S)N(CCc1c(C)[nH]c2ccccc12)Cc1cc(OC)c(OC)c(OC)c1	DT40 TDP1 CPT 16.4µM, TDP1 cell noCPT 10.3µM
O=C(c1ccccc1)c1sc(N2CCCCCC2)nc1-c1ccccc1	DT40 TDP1 CPT inconclusive, TDP1 cell noCPT 14.6µM
CN(C(=O)Cn1cnc2ccccc2c1=O)C1CCS(=O)(=O)C1 (stereo unspecified)	none
Cc1cc2nn(-c3ccc(F)cc3)nc2cc1NC(=O)c1cc(Cl)ccc1Cl	DT40 TDP1 CPT inconclusive (no result: IL1B secr inh, HT1080 IDH1KD tx, HT1080-NT tox)
CN(CCCNC(=O)c1ccc(/C=N/O)nc1)CCCN(C)Cc1ccccc1	DT40 TDP1 CPT inconclusive, TDP1 cell noCPT 23.1µM
O=C1c2ccc3c4c(ccc(c24)C(=O)N1CCCCO)C(=O)N(CCCCO)C3=O	DT40 TDP1 CPT 2.1µM, IL1B secr inh -72, HT1080 IDH1KD tx 12µM, HT1080-NT tox 23µM, TDP1 cell noCPT 2.6µM
CCOC(=O)[C@]12CCCC=C1N(CCC1=CCCCC1)C(=O)[C@H](CC(=O)NCc1cccs1)C2	DT40 TDP1 CPT inconclusive, TDP1 cell noCPT 21µM
O=C(/C=C/c1ccc(Cl)c([N+](=O)[O-])c1)Nc1cccnc1	IL1B secr inh -53
COC(=O)N1CCC2(CCN(Cc3ccc(C#N)cc3)CC2)CC1	DT40 TDP1 CPT 1.6µM, TDP1 cell noCPT inconclusive (no result: IL1B secr inh, HT1080 IDH1KD tx, HT1080-NT tox)
Cc1c(NC(=O)CSc2ccccc2C(=O)Nc2cccnc2)c(=O)n(-c2ccccc2)n1C	none
COc1ccc(C2C(C(=O)N3CCOCC3)CCC(=O)N2c2cc(OC)c(OC)c(OC)c2)cc1 (stereo unspecified)	none
CSc1ccc(CCNC(=O)CCCn2nc(C)c3sc4ccccc4c3c2=O)cc1	DT40 TDP1 CPT 15µM, TDP1 cell noCPT inconclusive (no result: IL1B secr inh, HT1080 IDH1KD tx, HT1080-NT tox)
O=C(c1ccccc1)c1ccc(OCCOCCN2CCN(Cc3ccccc3)CC2)cc1	DT40 TDP1 CPT 23µM, IL1B secr inh inconclusive, HT1080 IDH1KD tx inconclusive, HT1080-NT tox 18µM, TDP1 cell noCPT 21µM
COc1ccc(NC(=O)C2(c3ccc(NC(=O)c4ccc(OC(C)=O)cc4)cc3)CCCC2)cc1	none
Cc1cccc(-n2ncc3c(N4CCCCCC4)ncnc32)c1	DT40 TDP1 CPT inconclusive, TDP1 cell noCPT 21µM (no result: IL1B secr inh, HT1080 IDH1KD tx, HT1080-NT tox)
O=C(N/N=C/c1ccc(Br)s1)c1c[nH]c2ccccc12	DT40 TDP1 CPT inconclusive, IL1B secr inh -81, TDP1 cell noCPT inconclusive
O=C(NNC(=O)c1ccc(NC(=O)c2ccccc2)cc1)c1ccccc1	HT1080 IDH1KD tx inconclusive, HT1080-NT tox inconclusive, TDP1 cell noCPT inconclusive
COc1cccc(Cn2cnc3c(N)c(C)c(C)cc32)c1	none
Cc1cc(/C=N/Nc2ccc([N+](=O)[O-])cn2)c(C)n1-c1ccccc1	DT40 TDP1 CPT 18µM, TDP1 cell noCPT inconclusive
